Only some compounds are listed: those with a hit (about 0.47% of all), similar ones and a draw of the others.
AID inh = blocks human AID cytidine deaminase activity; Q9GZX7; AID deamination FRET fluorescence, UDG-coupled, 4 h; Potency, µM (series often up to 115 µM), most hits filed as inhibitors; 91,000 tested, 0.32% active; note: nearly all actives have a fitted effect of over 25% in size
Target sequence (Q9GZX7 whole entry, looked up): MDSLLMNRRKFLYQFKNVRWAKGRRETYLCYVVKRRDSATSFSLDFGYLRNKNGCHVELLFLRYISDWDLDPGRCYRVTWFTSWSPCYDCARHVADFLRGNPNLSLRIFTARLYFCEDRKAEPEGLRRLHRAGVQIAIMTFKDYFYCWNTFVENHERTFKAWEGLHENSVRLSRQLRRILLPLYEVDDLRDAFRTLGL
UDG counterscr = blocks uracil-DNA glycosylase in AID counter-screen. Potency, µM (top dose mostly 115 µM), for the others: at the top dose activity change, negative = inhibition, hits mostly inhibitors. AID 1347430. FRET deamination/UDG coupled assay, UDG read, 4 h. 91,000 tested, 0.14% active; note: nearly all actives have a fitted effect of over 65% in size
An asterisk follows results filed as active; i = inactive; ? = inconclusive; [ ] = remark or other dose. Calls come from the whole dose curve; as a rule, active = well fitted curve in the direction sought with a large enough effect; inconclusive = small, poorly fitted or top-dose-only effect, or another doubt; inactive = no such curve, though single readings can be large; an effect the other way counts as inactive or inconclusive. % is set by controls: 0 for no effect and ±100 for the full control effect; potency is the fitted concentration of half-maximal effect.

SMILES	AID inh	UDG counterscr
COC(=O)C1CCN(S(=O)(=O)c2cc3c4c(c2)CC(=O)N4CCC3)CC1	i	0%
CCOC(=O)c1cc(-c2ccc(F)cc2)n(CCC(=O)NC2CCCCC2)c1C	i	37%
COc1ccc(OC)c(CNC(=O)c2nn(C)c3c2CS(=O)(=O)c2ccccc2-3)c1	40µM*	-3%
COc1cccc(NC(=O)Cn2c(=O)oc3cc(S(=O)(=O)N4CCCCC4)ccc32)c1	i	89µM*
Cc1cccn2c(=O)c3cc(C(=O)N(Cc4ccccc4)C(C)C)sc3nc12	79µM*	0%
COc1ccc(C2CC(=O)Nc3ccsc32)cc1OCC(N)=O (centres undefined)	i	-1%
CC(CNC(=O)C1CCC(C(=O)NCC(C)c2ccccc2)CC1)c1ccccc1 (centres undefined)	i	0%
COCCNC(=O)c1ccc2nc(CCc3ccccc3)oc2c1	i	-8%
Cc1cc(NC(=O)CSc2nccn2-c2cccc(F)c2)no1	i	-1%
C/C(=N\NC(=O)Cc1cccs1)c1ccc2ccccc2c1	i	2%
CCCN(CCC)S(=O)(=O)c1ccc(OC)c2ncccc12	i	-4%
Cc1nc2nc(NC(=O)c3ccc(C(C)(C)C)cc3)[nH]n2c(=O)c1Cc1ccccc1	?	0%
CCN(C(=O)C1CCC(CNS(=O)(=O)c2cccc3nsnc23)CC1)c1cccc(C)c1 (centres undefined)	i	-4%[57.5 µM]
COC(=O)c1ccc(OCC2c3cc(OC)c(OC)cc3CCN2C(=O)c2ccccc2F)cc1 (centres undefined)	i	-8%
CCOc1ccc(C(=O)c2cn(CC(=O)Nc3ccc4c(c3)OCO4)c3ccc(OC)cc3c2=O)cc1	45µM*	-16%
CCC(C)Nc1nc(-c2ccc([N+](=O)[O-])cc2)c(C(=O)Nc2ccccc2)s1 (centres undefined)	i	2%
OB(O)c1cc2ccccc2s1	i	1%
Cn1c(=O)c2c(-c3ccc(Cl)cc3)n(CCc3ccccc3)cc2n(C)c1=O	?	-18%
COc1ccc(CNCCC(c2ccc3c(c2)OCO3)c2ccccc2OC)cc1 (centres undefined)	50µM*	-15%
Cc1ccc(C)c(CNC(=O)C2CCCCN2S(=O)(=O)c2ccc(F)cc2)c1 (centres undefined)	i	?
COc1ccc(Cl)cc1NS(=O)(=O)c1c(C)[nH]c(=O)[nH]c1=O	i	6%
CN(C)CCN(Cc1cccc(F)c1)C(=O)c1cccc(S(C)(=O)=O)c1	i	3%
COc1cccc(/C=C(\C#N)c2nc3ccccc3c(=O)[nH]2)c1OC	i	0%
CCn1cc(C(=O)OCC(=O)Nc2cccc(C(C)=O)c2)c(=O)c2ccc(C)nc21	45µM*	-34%
COc1cc2c(=O)c(S(=O)(=O)c3ccc(C)cc3)cn(Cc3cccc(C)c3)c2cc1OC	40µM*	-19%
SMILES	AID inh	UDG counterscr
COc1cccc(NC(=O)CCN2CCN(c3ccccc3)CC2)c1	i	-7%
COc1ccc(CNC(=O)c2nn(C)c3c2CS(=O)(=O)c2ccccc2-3)cc1	i	-1%
COc1ccc(CNCCC(c2ccc(C)cc2)c2ccco2)cc1 (centres undefined)	i	-4%
CC(C)(C)c1ccc(CSc2nc3c(c(=O)[nH]2)CCCC3)cc1	i	79µM*
COc1cccc(NC(=O)CSc2nc3c([nH]c4ccccc43)c(=O)n2-c2cccc(Cl)c2)c1	i	-5%
Cc1ccc(Cn2ccnc2SCC(=O)Nc2ccc3c(c2)OCO3)cc1	79µM*	?
O=C(Nc1ccccc1C(=O)N1CCC(Cc2ccccc2)CC1)c1ccco1	i	8%
CC(CC(=O)Nc1cccc(C(N)=O)c1)(C(=O)O)c1ccccc1 (centres undefined)	i	0%
Fc1ccc(CNc2nc(-c3ccccc3)cc(C(F)(F)F)n2)cc1	45µM*	-21%
O=C(NCc1ccccc1)c1cc2ccccc2o1	i	-10%
COc1cccc(-c2cc(=O)[nH]c(Nc3nc(C)c4ccccc4n3)n2)c1	22µM*	-9%
COc1ccc(-c2noc(CSc3nc4ccccc4[nH]3)n2)cc1	i	10%
Cc1cccc(C)c1Nc1c(-c2ccc(Cl)s2)nc2ncccn12	45µM*	?
COc1ccc(N2CCN(Cc3nc4c(c(=O)[nH]c(=O)n4C)n3Cc3ccccc3C)CC2)cc1	?	-7%[57.5 µM]
CC1CCN(Cc2c(O)ccc3c(=O)c(-c4ccc(Cl)cc4)c(C(F)(F)F)oc23)CC1	i	36%
CCCn1c(C)cc(C(=O)COc2ncnc3ccccc23)c1C	i	-4%
CC(=O)N1CCc2c(sc3c2c(=O)n(Cc2ccccc2)c(=O)n3Cc2ccc(Cl)cc2)C1	i	1%
COc1ccccc1OCCSc1nc(-c2ccc(C(C)(C)C)cc2)nc2cc(=O)[nH]n12	79µM*	-27%
CCOc1ccc(C(=O)c2cn(CC(=O)Nc3ccc4c(c3)OCO4)c3ccc(OCC)cc3c2=O)cc1	i	4%
C=C1C(C(=O)Nc2ccc(N(C)C)cc2)C1C(=O)Nc1ccc(N(C)C)cc1 (centres undefined)	i	-2%
CCn1c2ccccc2c2cc(NC(=O)COc3cc(C)ccc3C)ccc21	i	?
CC(=O)N1CCc2c(sc3c2c(=O)n(Cc2ccccc2)c(=O)n3Cc2ccccc2F)C1	?	-18%
CCCCN(CC)CCNC(=O)c1nn(C)c2c1CS(=O)(=O)c1ccccc1-2	i	5%
COc1cc(C(c2c(C)[nH][nH]c2=O)c2c(C)[nH][nH]c2=O)ccc1OC(=O)c1cccc(C)c1	22µM*	-10%
CCN(CCCNC(=O)c1cc2c(=O)n(CC)c3ccccc3c2s1)c1cccc(C)c1	i	-2%
SMILES	AID inh	UDG counterscr
CCOc1ccc(C(=O)Nc2ccc3nc(N(CC)CC)cc(C)c3c2)cc1	i	-7%
Cc1c(C(=O)NCc2ccccc2)oc2ccc(S(=O)(=O)N3CCC(C)CC3)cc12	i	-4%
Cc1cccc(N2CCN(C(=O)C(C)n3nc(C)n4c(cc5occc54)c3=O)CC2)c1C (centres undefined)	?	-18%
COc1ccc(CNCCC(c2ccccc2)c2ccc3c(c2)OCO3)cc1 (centres undefined)	45µM*	5%
CCCCC(=O)Nc1oc2c(C)cccc2c(=O)c1-c1ccccc1	i	79µM*
COc1ccccc1C(=O)Nc1nc2nc(C)c(Cc3ccccc3)c(=O)n2[nH]1	35µM*	-1%
OCCNc1nc(Nc2ccc(Cl)c(Cl)c2)nc2nccnc12	35µM*	-4%
COc1ccccc1C(=O)Nc1ccc(OCc2cc(=O)n3cccc(C)c3n2)cc1	i	9%
O=c1[nH]nc(-c2ccc(N3CCCCC3)c([N+](=O)[O-])c2)c2ccccc12	i	-1%
Cc1ccc(CSc2ncc(Cl)c(C(=O)Oc3ccccc3F)n2)cc1	i	6%
CCn1nc(C(=O)Nc2nc3ccccc3[nH]2)c2ccccc2c1=O	i	-12%
N#Cc1ccccc1OCc1ccccc1	i	0%
CCN(CC)c1cc(C)c2cc(NC(=O)c3cccc(OC)c3)ccc2n1	79µM*	-18%
Cc1ccc(C)c(N(C)C(=O)C2CCN(c3ncnc4c3nc3n4CCCCC3)CC2)c1	79µM*	-10%
COc1ccc(N(C(=O)c2ccccc2C)S(=O)(=O)c2ccc(C)cc2)cc1	?	79µM*

Screening results: PubChem, National Center for Advancing Translational Sciences (NCATS)
